# High-throughput results as filed in PubChem BioAssay.
# E coli Lon inh = inhibitors of E. coli Lon protease, primary screen, biochemical, fluorescence polarization. inhibition, % at 7.94 µM. purified E. coli Lon protease. actives 0.42% (n = 360,000). P0A9M0; in the data active means inhibition above about 13%, passing the limit was not always enough
# Target sequence (P0A9M0 whole entry, looked up): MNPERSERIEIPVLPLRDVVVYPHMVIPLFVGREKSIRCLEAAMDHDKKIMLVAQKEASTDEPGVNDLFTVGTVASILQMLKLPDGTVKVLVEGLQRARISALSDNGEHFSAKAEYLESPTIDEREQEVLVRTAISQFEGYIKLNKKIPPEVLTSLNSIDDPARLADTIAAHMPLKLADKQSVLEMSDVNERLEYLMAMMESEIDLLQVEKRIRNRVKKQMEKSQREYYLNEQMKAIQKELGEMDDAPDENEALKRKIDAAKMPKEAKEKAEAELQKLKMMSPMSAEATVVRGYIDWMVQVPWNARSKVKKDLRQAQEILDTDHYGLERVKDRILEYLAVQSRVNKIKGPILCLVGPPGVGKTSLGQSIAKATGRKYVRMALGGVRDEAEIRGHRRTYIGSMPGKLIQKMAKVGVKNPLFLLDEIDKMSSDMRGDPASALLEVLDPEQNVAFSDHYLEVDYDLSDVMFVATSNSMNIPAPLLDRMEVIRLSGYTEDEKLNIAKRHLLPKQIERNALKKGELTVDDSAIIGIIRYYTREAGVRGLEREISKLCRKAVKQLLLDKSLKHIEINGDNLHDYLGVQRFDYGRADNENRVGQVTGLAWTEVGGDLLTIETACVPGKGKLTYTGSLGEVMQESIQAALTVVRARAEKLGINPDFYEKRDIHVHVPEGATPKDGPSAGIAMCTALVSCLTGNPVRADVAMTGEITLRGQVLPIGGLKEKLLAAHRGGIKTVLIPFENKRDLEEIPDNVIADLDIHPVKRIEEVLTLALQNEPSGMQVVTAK
# GLD-1 RNA inh = GLD-1/TGE RNA complex disruptors, primary screen, biochemical, fluorescence polarization | Female germline-specific tumor suppressor gld-1 (Caenorhabditis elegans), Q17339 | purified GLD-1 + fluorescein TGE RNA | inhibition, % at 5.96 µM | actives 0.44% (n = 320,000);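 active means percent inhibition above a per-plate cutoff, the plate mean of test compounds plus 3 SD, cut at about 30% in these data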
# EBV gp42 block = Epstein-Barr virus gp42 inhibitors, primary screen, biochemical, uHTS, fluorescence polarization. Glycoprotein 42 (Epstein-Barr virus (strain AG876)), Q1HVG2. Fluorescence polarization binding assay, mP read-out. inhibition, % (tested at 21.74 µM). actives 0.42% (n = 220,000). AID 1085, 2008; in the data active means inhibition above about 50%
# MCL1-BIM inh = inhibitors of MCL1 binding to BIM-BH3, primary screen, biochemical, fluorescence polarization | Induced myeloid leukemia cell differentiation protein Mcl-1 (Homo sapiens), Q07820 | GST-MCL1 / FITC-Bim-BH3 fluorescence polarization | inhibition, % at 10.9 µM | actives 0.68% (n = 320,000) | AID 2057, 2009;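 active means inhibition above the mean inhibition of all tested compounds plus 3 SD, set per campaign, cut at about 40% in these data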;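 further: higher means more loss of mP so more displacement of Bim peptide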
# MEX-5 binding = MEX-5 zinc finger RNA-binding disruptors – biochemical, C. elegans, fluorescence polarization, MLPCN library, primary screen; activity score (negative = inhibition of binding), % at 10 µM; MEX-5/FITC-TCR2 RNA binding; stronger effect = lower value; actives 0.38% (n = 300,000); Zinc finger protein mex-5 (Caenorhabditis elegans), Q9XUB2; AID 1832, 2009;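 active means inhibition past about -25% in most replicates, and total fluorescence under double the plate's negative control median, limit read from the data; inconclusive means replicates evenly split on the limit, or fluorescence at least double controls; inactive means too little inhibition in most replicates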
# Bcl-xL primary = inhibitors of human Bcl-xL, primary screen, biochemical, fluorescence polarization, HTS; AID 2129, 2009; GST-Bcl-xL / FITC-Bim BH3 peptide fluorescence polarization; actives 0.7% (n = 320,000); Bcl-2-like protein 1 (Homo sapiens), Q07817; inhibition, % at 10.9 µM;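 active means inhibition above the mean of all tested compounds plus 3 SD, cutoff set per campaign, cut at about 30% in these data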;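 further: inhibitors lower millipolarization by displacing the labeled peptide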
# BCLXL inh confirm = Bcl-xL inhibitors blocking Bim BH3 binding, confirmation, counter-screen for MCL1 inhibitor project, biochemical, fluorescence polarization. shares compounds with MCL1-BIM inh. GST-Bcl-xL / FITC-Bim BH3 peptide FP binding. inhibition, % at 10.9 µM. actives 54% (n = 1,700). AID 2166, 2009;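 active means inhibition above a cutoff equal to the mean inhibition of all tested compounds plus 3 SD, cut at about 30% in these data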
# MCL1 BIM confirm = inhibitors of MCL1 binding to BIM-BH3, confirmation, biochemical, fluorescence polarization, triplicate | shares compounds with MCL1-BIM inh | GST-MCL1 / FITC-Bim-BH3 fluorescence polarization | inhibition, % at 10.9 µM | actives 61% (n = 1,700);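 active means inhibition above the average of all tested compounds plus 3 SD, cut at about 40% in these data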
# Hits are given with their value; 0 = inactive; ? = inconclusive; - = no result given; + = active, no number. Compounds with a hit are over-represented: about 1.4% of the library has one in this group of screens.
SMILES,E coli Lon inh,GLD-1 RNA inh,EBV gp42 block,MCL1-BIM inh,MEX-5 binding,Bcl-xL primary,BCLXL inh confirm,MCL1 BIM confirm
O=C(COc1cccc2ccccc12)N/N=C/c1ccccc1OCc1ccc(C(=O)O)cc1,0,0,0,49,0,0,0,0
CC1(Oc2ccccc2-c2ccno2)CCN(Cc2csc3ccccc23)C1 (centres undefined),0,-,-,-,-,-,-,-
COc1ccc(-c2coc3c(C(=O)Nc4cccnc4)cccc23)c(C)c1,0,-,-,-,-,-,-,-
CCCCNC(=S)Nc1ccc(OC)nc1,0,49,0,58,0,56,43,52
c1ccc(-c2cn3nc4c(nc3n2)CCCC4)cc1,0,91,63,130,-37,112,78,97
CC(OC(=O)c1ccccc1C(=O)O)c1ccccc1 (centres undefined),0,-,-,-,-,-,-,-
COc1ccc(CCNc2c([N+](=O)[O-])c(=O)oc3ccccc23)cc1OC,0,0,0,0,0,0,-,-
N#Cc1ccc(C(=O)OCC(=O)N2CCCCCC2)cc1,0,-,-,-,-,-,-,-
O=C(CSc1nc2ccccc2s1)NNC(=S)Nc1ccc(Cl)cc1,0,0,0,43.0,0,0,0,0
NC(=O)CC(NC(=O)c1ccc(Br)cc1)c1ccc(N2CCCCCC2)c([N+](=O)[O-])c1 (centres undefined),0,0,-,0,0,0,-,-
Cn1c(CNc2ccc(O)cc2)nc2ccccc21,0,91.5,-,65.7,0,55.6,81.1,82.5
CC(=O)c1ccc(NC(=O)c2ccc3nc(-c4ccco4)c(-c4ccco4)nc3c2)cc1,0,0,99,80,0,39,36,81
COc1cccc(CNC(=O)COC(=O)/C(C#N)=C/c2ccc(N(C)C)cc2)c1,0,123.2,-,136.5,-,117.3,89.2,116.1
CCOc1ccccc1C(=O)NCCCCNC(=O)c1ccccc1OCC,0,0,-,0,0,0,-,-
Cc1cc2nc3ccc(N(C)C)cc3nc2cc1N,0,41,-,126,-28,120,128,143
N#C/C(=C\c1ccc(OCc2ccc(C(=O)O)cc2)cc1)C(=O)NCc1ccccc1,0,0,-,0,0,0,-,-
O=C(CN1C(=O)/C(=C/c2ccco2)SC1=S)Nc1ccc(O)c(C(=O)O)c1,0,0,-,57.7,0,33.5,0,47.4
CCOC(=O)c1sc(NC(=O)C2CC(=O)N(c3ccc(C)cc3)C2)nc1C (centres undefined),0,0,-,0,0,0,-,-
COc1ccc(C(CNC(=O)Nc2ccccc2)N2CCN(C)CC2)cc1 (centres undefined),0,0,-,46.3,0,0,0,0
O=C1NC(=Nc2ccc(Cl)cc2)/C(=C/c2ccco2)S1,0,0,61.7,90.2,0,58.7,37.7,74.7
CCN(Cc1ccncc1)C(=O)c1cc(COc2ccc(OC)cc2Cl)on1,0,0,-,0,0,0,-,-
Cc1ccc(C)c(NC(=O)CN(C)C(=O)c2cccc(-n3cccc3)c2)c1,0,0,-,45.8,0,0,0,64.0
COC(=O)C(Nc1nccs1)(OC)C(F)(F)F (centres undefined),0,0,60,68,0,61,71,106
N#C/C(=C/C1=C(N2CCOCC2)C(=C/c2cccc([N+](=O)[O-])c2)/CC1)C(=O)Nc1ccccc1F,0,-,-,-,-,-,-,-
CCOc1ccc(N2CC(C(=O)NC3CCCCCC3)CC2=O)cc1 (centres undefined),0,0,-,0,0,0,-,-
SMILES,E coli Lon inh,GLD-1 RNA inh,EBV gp42 block,MCL1-BIM inh,MEX-5 binding,Bcl-xL primary,BCLXL inh confirm,MCL1 BIM confirm
CN1CCc2cccc3c2[C@H]1Cc1ccc(O)c(O)c1-3,0,0,0,56.0,-84.3,35.8,41.7,70.0
C[C@H]1CN([C@@H](C)CO)C(=O)c2c(c3ccccc3n2C)-c2ccccc2CO[C@H]1CN(C)C(=O)[C@@H]1CCCN1C,0,-,-,-,-,-,-,-
COc1ccc(C2Nc3cccc4cccc(c34)N2)cc1,0,0,0,0,0,0,-,-
O=C(NCc1ccc(Cl)nc1)c1csc(COCCO)n1,0,-,-,-,-,-,-,-
Brc1ccc(C2Nc3cccc4cccc(c34)N2)o1,0,0,0,54.5,0,50.8,0,0
Cc1ccc(NC(=O)CSc2ccc(-c3ccco3)nn2)cc1,0,0,0,0,0,0,-,-
Brc1cccc(C2Nc3cccc4cccc(c34)N2)c1,0,0,-,44.2,0,0,0,0
Cc1ccc(OCCOCCn2ccnc2)c(Br)c1,0,0,0,44,0,0,0,0
CCCCCn1c(N)c(C#N)c2nc3ccccc3nc21,0,0,0,0,0,0,-,-
c1csc(C2Nc3cccc4cccc(c34)N2)c1,0,0,0,62.0,0,60.5,0,0
CCCCN(C(=O)c1cccc(-n2cccc2)c1)c1c(N)n(Cc2ccccc2)c(=O)[nH]c1=O,0,0,-,78,0,0,0,0
c1ccc(Cn2cnc3ccccc32)cc1,0,0,0,0,-,0,-,-
O=C(COC(=O)/C=C/c1cccc(C(F)(F)F)c1)NC(=O)NCc1ccco1,0,0,-,-,-,-,-,-
CCOC(=O)CN1C=C(c2ccc3ccccc3n2)C(C[N+](=O)[O-])c2ccccc21 (centres undefined),115.4,0,0,105.7,0,101.4,138.4,171.6
Cc1ccc(C(=O)/C=C/c2ccc(-c3ccc(C)cc3)o2)cc1,0,0,0,0,0,0,-,-
COc1ccc(N=C2NC(=O)/C(=C/c3ccco3)S2)cc1,0,0,0,0,0,0,-,-
CSc1ncccc1C(=O)OCC(=O)N(CC(C)C)C1CCS(=O)(=O)C1 (centres undefined),0,0,0,0,0,0,-,-
